# Source: PubChem BioAssay (NCI)
# Values joined by “and” are separate entries in the source; they are usually repeats but may differ in a detail not shown here. Equal values may be shown once. Compounds without any hit were thinned out: in the full panel of roughly 79,000, 15% have a hit. Active and inactive are the calls of the source. Rule as the data show it: active = growth inhibition above about 70%; inactive = the rest.
# Assay: NCI Yeast Anticancer Drug Screen. Data for the rad50 strain (AID 155);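 also: 0% = growth of vehicle-only cultures of the same strain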
# Details: S. cerevisiae rad50 strain growth inhibition; at 50.0 µM; active compounds read high
# Method in brief: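 Yeast carrying a defined DNA repair defect were exposed to test compounds, and growth was compared with vehicle-treated controls to give percent inhibition.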
row,Structure (SMILES),growth inhibition
1,ClCCN(CCCl)c1ccc(C2=Nc3cccc4cccc(c34)N2)cc1,3.65% (inactive)
2,COc1cc(Cl)c(OP(=O)(OC)OC)cc1Cl,-3.8% (inactive)
3,c1ccc(CC[n+]2cccc3ccccc32)cc1,-3.8% (inactive)
4,CCC1(C(C)c2ccccc2)C(=O)NC(=O)NC1=O (stereo not drawn),0% (inactive)
5,CCCCCCOC(=O)c1ccccc1C(=O)OCCCCCC,-13.2% (inactive)
6,S=C=Nc1ccccn1,9.9% (inactive)
7,O=C(CF)[O][Sb]([O]C(=O)CF)([c]1ccccc1)([c]1ccccc1)[c]1ccccc1,9.8% (inactive)
8,O=C1C=C2c3ccccc3CC(C(=O)O)C2CC1 (stereo not drawn),-20.5% (inactive)
9,Cc1ccc(NC2=NCCS2)cc1Cl,3.05% (inactive)
10,Nc1ccc([As](O)O)c(C(=O)O)c1,-15.1% (inactive)
11,CC(=O)OCC12CCC(C)=CC1OC1C(N(C)C)C(O)C2(C)C12CO2 (stereo not drawn),33.1% (inactive)
12,O=NNc1ccc(Br)cn1,-2.7% (inactive)
13,COc1ccc2c3c1O[C@H]1C(Br)C=C[C@H]4[C@@H](C2)N(C)CC[C@]314 (stereo partly drawn),-11.8% (inactive)
14,N=C(N)SCc1ccc(Cl)c(Cl)c1 (tested in a mixture with another compound),13.6% (inactive)
15,C=CC[As](=O)(O)c1ccccc1Cl,96% (active)
16,CN(C)S(=O)(=O)N(SC(F)(Cl)Cl)c1ccccc1,98.8% (active)
17,O=NNc1cnccn1,-15.2% (inactive) and -8.45% (inactive)
18,CCC[CH2][Sn]1([CH2]CCC)[O]C(=O)CN=C(C)c2ccccc2[O]1,0.1% (inactive)
